Source: PubChem
KCNQ2 block – KCNQ2 (rat) channel inhibition. CHO-K1 KCNQ2, FluxOR thallium flux, 20 min; stronger effect = lower value. AID 2156. O88943. hit rate 1.1% among 310,000. B-score at 10 µM;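 active = fluorescence ratio B-score at most minus 3 library SDs, with starting brightness B-score within 2 library SDs, cut at about -5.5 in these data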
KCNQ2 pot – enhances the rat KCNQ2 potassium channel. O88943. CHO-K1 KCNQ2, FluxOR thallium flux fluorescence; stronger effect = higher value. B-score at 10 µM. hit rate 0.54% among 310,000;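 active = fluorescence ratio B-score at least 3 SD of library B-scores, with initial fluorescence B-score within 3 of them, cut at about 5.3 in these data; same plate scores as AID 2156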;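 also: B-score of peak minus minimum over baseline fluorescence ratio after K+ and Tl+ stimulus; positive B-score means potentiation of KCNQ2 with more thallium influx and brighter signal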
KCNQ2 block conf – confirmation of rat KCNQ2 potassium channel inhibitors; AID 493025; KCNQ2-expressing cells, thallium flux, inhibition; stronger effect = lower value; activity change, negative = inhibition, % at 10 µM; hit rate 57% among 1,000; shares compounds with KCNQ2 block
KCNQ1 spec – selectivity of KCNQ2 inhibitors against human KCNQ1. KCNQ1-expressing cells, FluxOR thallium flux fluorescence; stronger effect = lower value. hit rate 15% among 1,000. AID 493026. activity change, negative = inhibition, % at 10 µM. shares compounds with KCNQ2 block;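 active = activity change at least 3 SD of negative controls below their mean in both duplicate wells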;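 also: CHO cells stably transfected with KCNQ1 and depolarized by potassium stimulus; peak minus minimum fluorescence over baseline after thallium addition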
Target sequence (P51787 whole entry, looked up): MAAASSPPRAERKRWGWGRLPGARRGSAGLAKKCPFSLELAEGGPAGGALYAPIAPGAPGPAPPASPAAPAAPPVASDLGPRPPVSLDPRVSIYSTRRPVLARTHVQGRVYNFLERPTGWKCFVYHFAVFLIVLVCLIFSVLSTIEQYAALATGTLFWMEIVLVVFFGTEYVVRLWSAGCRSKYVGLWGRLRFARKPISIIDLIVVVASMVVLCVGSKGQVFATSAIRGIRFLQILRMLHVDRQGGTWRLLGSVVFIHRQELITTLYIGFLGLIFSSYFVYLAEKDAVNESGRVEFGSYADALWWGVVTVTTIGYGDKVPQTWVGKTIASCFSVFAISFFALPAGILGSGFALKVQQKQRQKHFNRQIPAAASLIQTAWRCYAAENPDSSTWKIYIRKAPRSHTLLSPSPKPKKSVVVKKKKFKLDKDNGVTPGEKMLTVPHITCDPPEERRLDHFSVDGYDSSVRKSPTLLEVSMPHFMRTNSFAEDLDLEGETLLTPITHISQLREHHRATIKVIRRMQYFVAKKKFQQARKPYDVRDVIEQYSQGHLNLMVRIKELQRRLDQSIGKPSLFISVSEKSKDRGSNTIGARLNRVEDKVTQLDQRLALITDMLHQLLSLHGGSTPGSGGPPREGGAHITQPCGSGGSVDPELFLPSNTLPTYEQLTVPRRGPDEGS
CHO Tl ctr – KCNQ2 inhibitor counter-screen hit in parental CHO cells; thallium flux counter-screen; stronger effect = lower value; activity change, % at 10 µM; hit rate 14% among 1,000; shares compounds with KCNQ2 block; AID 493029
KCNQ2 inh confirm – confirmation of rat KCNQ2 potassium channel inhibitors; shares compounds with KCNQ2 block; KCNQ2-expressing cells, automated patch clamp current; calls only at 10 µM; hit rate 49% among 550
Numbers stand for hits; n = inactive; x = no result shown; + = active, no number. Compounds with a hit are over-represented: about 1.6% of the library has one in this group of screens. Unless noted, no rule for the calls is given here.

SMILES	KCNQ2 block	KCNQ2 pot	KCNQ2 block conf	KCNQ1 spec	CHO Tl ctr	others
O=C(/C=C/c1ccco1)NC(=S)Nc1ccccc1N1CCOCC1	-7.25	n	n	n	n
COC(=O)c1ccc(CO/N=C/c2ccc(OC)cc2OC)cc1	n	n	x	x	x
Cc1ccc(-c2cc(C(=O)N3CCC(C)CC3)c3ccccc3n2)cc1	-8.3	n	-29.0%	n	n	KCNQ2 inh confirm=n
COc1cc2c(cc1NC(=O)c1ccc(C(C)(C)C)cc1)CCCC2	-7.2	n	n	n	n
COC1(OC)N=C(N)C2(C#N)C(c3ccc(F)cc3)C12C#N (centres undefined)	n	n	x	x	x
CCOc1ccccc1N1C(=O)c2ccc(S(=O)(=O)c3ccc(C(=O)O)cc3)cc2C1=O	n	n	x	x	x
Cc1cccc(N(C(=O)c2csnn2)C(C(=O)NCc2ccccc2)c2ccc(C)o2)c1 (centres undefined)	n	x	x	x	x
CCn1c(SCC(=O)NC2CCCCC2)nnc1-c1ccco1	n	n	x	x	x
COc1ccc(-c2nc(C(=O)NCC3CCCO3)cc3c2[nH]c2ccccc23)cc1 (centres undefined)	n	x	x	x	x
C1=C(CCNCC2CC2)CCCC1	n	n	x	x	x
CC(=O)N1CCN(c2cc(N3CCCC3)c(F)cc2[N+](=O)[O-])CC1	n	x	x	x	x
O=C(Nc1cccc(-c2csc(Nc3cccc(C(F)(F)F)c3)n2)c1)c1ccccc1	n	n	x	x	x
COc1cc(NC(=O)c2ccno2)cc(C(=O)Nc2cccc(C(F)(F)F)c2)c1	n	x	x	x	x
CCCCN(CC)C(=O)c1ccc(-c2ccccc2)cc1	-6.79	n	-26.0%	n	n	KCNQ2 inh confirm=n
CCOc1ccc(-c2nc(CSCC(=O)NC3CCCc4ccccc43)c(C)o2)cc1 (centres undefined)	-8.8	n	-40%	-37%	-36%	KCNQ2 inh confirm=+
COc1ccc(N(C)C(=O)c2cc3c(Cl)nc4ccccc4c3s2)cc1	-9.5	n	-39%	-40%	-37%	KCNQ2 inh confirm=+
O=C(c1ccc(NS(=O)(=O)/C=C/c2ccccc2)cc1)N1CCCCC1	n	x	x	x	x
CCOC(=O)C(NC(=O)c1ccc(Cl)cc1Cl)(Nc1ccc(C)cc1)C(F)(F)F (centres undefined)	-8.5	n	n	n	n
CCN(CC(=O)Nc1c(F)cccc1F)C(=O)CCCNC(=O)c1ccc(Cl)cc1	n	n	x	x	x
C=C1CCN([C@@H](C)C(=O)NCc2ccc(OC)cc2)S(=O)(=O)c2ccccc21	n	n	x	x	x
CCCN1CC(=O)N2Cc3[nH]c4ccccc4c3C[C@H]2C1=O	n	x	x	x	x
Cc1cc(CN2CCOCC2)c(O)c(C2(C)CCCCC2)c1	-7.21	n	-19.0%	n	n	KCNQ2 inh confirm=n
Cc1cnc(NC(=O)c2cccs2)s1	n	n	x	x	x
O=C1Cc2cc(S(=O)(=O)Nc3ccccc3Cl)cc3c2N1CCC3	n	x	x	x	x
O=C(NCCCN1CCCC1)Nc1ccccc1[N+](=O)[O-]	n	x	x	x	x
SMILES	KCNQ2 block	KCNQ2 pot	KCNQ2 block conf	KCNQ1 spec	CHO Tl ctr	others
O=C(COc1ccccc1Cl)NCCCNC(=O)c1cccnc1	n	n	x	x	x
CCCC(=O)Nc1ccc(C#Cc2ccccc2)cc1	n	x	x	x	x
CN(C)CCCNC(=O)c1ccc(-c2nc(-c3ccc(Cl)cc3)cs2)cc1	-12	n	-22%	n	n	KCNQ2 inh confirm=n
Clc1ccccc1C(c1ccccc1)(c1ccccc1)n1ccnc1	-7.6	n	-36%	-30%	-24%	KCNQ2 inh confirm=n
CC(=O)OC[C@H]1O[C@@H](n2ncc(=O)[nH]c2=O)[C@H](OC(C)=O)[C@@H]1OC(C)=O	n	n	x	x	x
COc1ccc(Br)cc1C(=O)Nc1ccccc1-c1ccccc1	-9.33	n	-15.0%	n	n	KCNQ2 inh confirm=n
Cc1nc(Sc2ccccc2)c(C#N)cc1-c1ccccc1	-9.3	n	n	n	n
COc1ccc(C(CNC(=O)c2ccc(S(=O)(=O)N3CCCC3)cc2)N2CCOCC2)cc1 (centres undefined)	n	x	x	x	x
COc1ccc(OCc2nn[nH]n2)cc1	n	x	x	x	x
Cc1sc2ncnc(NCCc3ccc(S(N)(=O)=O)cc3)c2c1C	n	x	x	x	x
CCOC(=O)C1(Cc2ccccc2)CCCN(Cc2ccc(OCCO)cc2)C1 (centres undefined)	n	n	x	x	x
CCCCn1cnc2sc(-c3ccccc3)cc2c1=O	n	n	x	x	x
N=C1S/C(=C\c2ccco2)C(=O)N1c1ccc2c(c1)OCO2	n	x	x	x	x
CC(C)[C@H](NC(=O)CCCn1nnc2ccccc2c1=O)C(=O)O	n	n	x	x	x
COc1cc2c(cc1OC)C(C)N(C(=O)c1cc3c(s1)-c1ccccc1OC3)CC2 (centres undefined)	-8.4	n	n	n	n
O=C(COc1ccc(Br)cc1Cl)NC1CCCCC1	n	n	x	x	x
COc1ccccc1-n1ccn(CC(=O)Nc2ccc(C)cc2Cl)c(=O)c1=O	n	n	x	x	x
CCOC(=O)C1=C(COC(=O)Cc2ccccc2F)NC(=O)NC1C (centres undefined)	n	n	x	x	x
N#CCCn1cc(C(=O)Nc2cccc(C(=O)O)c2)c(-c2ccc(Cl)cc2)n1	n	x	x	x	x
CCOC(=O)c1cn2nc(-c3ccc(OC)cc3)cc2nc1C1CCN(C(=O)OC(C)(C)C)CC1	-8.58	n	n	n	n
Cc1ccccc1NC(=O)c1sc(Cl)nc1-c1ccccc1	-8.7	n	n	n	n
O=C(O)c1ccc2c(=O)n3c(nc2c1)/C(=C/c1ccccc1OC(F)F)CC3	n	x	x	x	x
CN(Cc1ccccc1)C(=O)COC(=O)c1ccccc1NS(=O)(=O)c1cccc(N)c1	n	x	x	x	x
Cc1cccc(/C=N/n2c(C3CCCCC3)n[nH]c2=S)c1	n	x	x	x	x
c1ccc(CCNc2nc(-c3ccccn3)nc3ccccc23)cc1	-8.6	n	-29%	n	n	KCNQ2 inh confirm=n
SMILES	KCNQ2 block	KCNQ2 pot	KCNQ2 block conf	KCNQ1 spec	CHO Tl ctr	others
Cc1ccc(C)c(NC(=O)CSc2nnc(CSc3nc(C)cc(C)n3)n2Cc2ccco2)c1	n	x	x	x	x
Cn1c(NCc2cccc(Br)c2)nc2ccccc21	-9	n	-34%	-28%	-22%	KCNQ2 inh confirm=+
CCCCCCCC(=O)NC1=NC(=O)C(C)(C)S1	n	n	x	x	x
N#Cc1cc(-c2ccccc2)cnc1Sc1ccc(Cl)cc1	-6.8	n	n	n	n
COc1cc(-c2nnc(SCc3c(F)cccc3Cl)o2)cc(OC)c1OC	n	x	x	x	x
O/N=C(/c1ccc(F)cc1)C1CC1c1c(F)cccc1Cl (centres undefined)	n	x	x	x	x
CCCCN(CC)C(=O)c1cccc(Cl)c1	n	n	x	x	x
N#Cc1c2n(c3c(N)ncnc13)CCCCC2	n	x	x	x	x
CC(C)(C)n1nnnc1C(c1ccc(C#N)cc1)N1CCCC2(CCCCC2)C1 (centres undefined)	-7.1	n	-37%	-38%	-37%	KCNQ2 inh confirm=n
CCOC(=O)Cn1c(COc2ccccc2OC)[n+](C)c2ccccc21	n	n	x	x	x
Cc1cc(Cl)nc(Cl)c1C(=O)NCc1ccc(Cl)cc1	n	x	x	x	x
Clc1cccc(Cl)c1/C=C/c1nc2ccccc2[nH]1	-8.72	n	-35.5%	-42.0%	-29.5%	KCNQ2 inh confirm=n
